Test results as given in ChEMBL document CHEMBL4888484, “Replenishing the malaria drug discovery pipeline: Screening and hit evaluation of the MMV Hit Generation Library 1 (HGL1) against asexual blood stage Plasmodium falciparum ,using a nano luciferase reporter read-out” (2022).
Hit rate of the full screen: of about 4,800 compounds, about 410 (8.5%) showed an effect of 50% or more. What follows is part of a selection rich in strong results, with near analogues and random picks from the rest.

What follows are compounds tested on Plasmodium falciparum (assay: Confirmatory screen in NF54 pLDH assay, in single point, at 2uM, 72h). Conditions: timepoint 72 hour.
Format: functional, Erythrocyte

| SMILES | % Inhibition |
| --- | --- |
| COc1ccc(CCN[C@@H]2c3ccccc3C(=O)N2C2CCCCC2)cc1OC | 10% |
| COc1ccc([C@H](NC(=O)CCc2ccccc2)c2c(O)ccc3ccccc23)cc1 | -6% |
| COc1ccc(C2C(C(=O)O)c3ccccc3C(=O)N2C2CCCCC2)cc1 (stereo not given) | -13% |
| CC1CCCCC1NC(=O)CN1CCN(Cc2cccc(Cl)c2)C1=O (stereo not given) | -4% |
| CC1CN(CCCNC(=O)Cc2c[nH]c3ccc(F)cc23)CC(C)O1 (stereo not given) | -4% |
| Oc1cccc(CN[C@H]2CCCc3occc32)c1Cl | 83% |
| O=C(CN1C(=O)COc2cc(Br)ccc21)Nc1cccc2ccccc12 | 9% |
| CC(C(=O)Nc1nccs1)N1CCCC(c2ccn[nH]2)C1 (stereo not given) | 45% |
| O=C(NC1CCCCCC1)c1cn(CC2(O)CCN(Cc3ccccc3)CC2)nn1 | 15% |
| CCc1c(NC(=O)[C@@H](C)C2CC2)nnn1CCc1ccc(OC)cc1 | 12% |
| Cc1cc(Cl)ccc1S(=O)(=O)N1CCc2nnc([C@H]3CCN(C(C)C)C3)n2CC1 | 10% |
| CCc1ccc(NC(=O)[C@@H]2CCn3c(C(=O)c4ccccc4)ccc32)cc1 | 6% |
| COc1ccc(CN2CC(C)OC3(CCOC3)C2)cc1Cl (stereo not given) | 6% |
| CCc1ccc(NC(=O)[C@H]2CCCN(c3nc4cccnc4n(Cc4ccccc4)c3=O)C2)cc1 | -14% |
| Cn1ccc(C(=O)Nc2ccc(-c3ccccc3)cn2)cc1=O | -11% |
| CCn1cc(C(=O)Nc2n[nH]c3ccc(C(F)(F)F)cc23)cn1 | -4% |
| O=C(Nc1ccn(-c2ccccc2)n1)N1CC2CCC(O)CC2C1 (stereo not given) | -3% |
| COc1ccc(C(=O)n2[nH]c(=O)c(CCO)c2C)cc1 | 5% |
| Cc1cccc(NC(=O)N2CCCCCC2)n1 | 6% |
| CCOc1c(Br)cc(Cl)cc1NCC(=O)NC(=O)NC | 14% |
| O=S(=O)(c1ccc2ccccc2c1F)N1CC(CO)C1 | -13% |
| CCC1CCCC(NS(=O)(=O)CCC(C)(C)C)C1 (stereo not given) | -12% |
| COc1ccc(CNC(=N)NS(=O)(=O)c2ccc(OC)c(OC)c2)c(OC)c1 | 11% |
| COc1cc(OC)nc(-n2nc(C)cc2C(=O)Nc2ccc(Cl)cc2)n1 | 18% |
| Cc1cc2ncc(-n3cncn3)c(-c3ccccc3)n2n1 | 8% |
| COc1cc2c(cc1Cl)-n1cccc1C1(CCNCC1)N2 | -15% |
| COc1ccc(NC(=O)CCC(=O)NCc2ccco2)cc1 | 15% |
| CCc1ccc(/C=C/c2c[nH]c3ccccc23)[n+](CC)c1 | 88% |
| OC[C@H]1CCc2nnc(C(F)F)n2C1 | 11% |
| CCc1cc(=O)[nH]c(-n2nc(C3CC3)cc2NC(=O)C2CCCCC2)n1 | 87% |
